Where “and” joins values, the source holds several entries; their conditions need not be identical. Equal entries are not always repeated. This is part of a sample that, as a whole, favours compounds with a hit. Of some 83,000 tested, about 20% had one in any assay.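 Percent growth is the endpoint: 0 to 100 indicates growth inhibition (40 means 60% inhibition), 0 means no net growth, and negative values indicate cell death.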 A number with no mark means an inactive call. Calls of active or inactive are those of the source. The calls were made as follows: active = growth percent below 10; inactive = the rest.

The test system of this test is MDA-MB-468 breast. As to the kind of experiment: NCI-60 one-dose screen, 48 h (100 = growth as untreated, 0 = no growth, -100 = all killed). Particulars: 10 µM unless noted.
As for `Cc1ccc(C(O)C2CC2)cc1` (stereo not given), the growth is 103%.

`COc1cc(N)ccc1Nc1c2ccccc2nc2ccccc12`: the growth was 92.4%.

On to `O=C1C(Cl)=C(N/N=c2/[nH][nH]/c(=N/NC3=C(Cl)C(=O)c4ccccc4C3=O)c3ccccc23)C(=O)c2ccccc21`, for which the growth is 62.9%.

As to `CCOC(=O)CCCC(=O)OCC`, the growth is 116%.

For the compound `CC(Sc1nc2ccccc2c(=O)n1CCc1ccc(S(N)(=O)=O)cc1)C(=O)Nc1ccc(Cl)cc1` (stereo not given), the growth was 84%.

Turning to `CCOC(=O)C1=C(c2ccccc2)N=C2N(c3ccccc3)N=C(C(C)=O)N2C1c1ccc(Br)cc1` (stereo not given), the growth is 99.3%.

For `CCc1cccc(CC)c1NC(=O)c1sc2nc3c(cc2c1N)CCCC3`, the growth is 79.3%.

As for `O=C(CCCCCCN1CC(=O)N2[C@@H](c3cccc(Br)c3)c3[nH]c4ccccc4c3C[C@H]2C1=O)NO`, the growth was 28.1%.

Turning to `CCCC(CC)(C(=O)Nc1ccc2nc(C)cc(N)c2c1)C(=O)Nc1ccc2nc(C)cc(N)c2c1`, the growth is 87%.

Consider `COc1ccc2c(c1)C=CC(C#N)N2C(=O)c1ccccc1` (stereo not given), for which the growth is 13.1%.

Take `Nc1ccc(NC(=O)c2cccc(N)c2)cc1`: the growth is 94.2%.

For the compound `COc1cc(-c2csc(NC(=O)c3ccc(N4CCOCC4)c(C(F)(F)F)c3)n2)cc(OC)c1OC`, the growth is 27.2%.

`O=C(Nc1ccc(N2CCNCC2)cc1)c1[nH]ncc1Nc1cc(Oc2ccccc2)ncn1`: the growth is 34.6%.

For the compound `COC(=O)C(=Cc1ccccc1[N+](=O)[O-])C(=O)OC`, the growth was 20.2%.

In the case of `O=C(NO)c1ccc(Cn2c(=O)n(-c3ccccc3)c(=O)c3ccccc32)cc1`, the growth was 16.9%.

In the case of `COc1ccc(-n2c(COc3ccc(F)cc3)n[nH]c2=S)cc1`, the growth was 103%.

For `Fc1ccc2c(CN3CCO[C@H](COc4cccc(Cl)c4)C3)c[nH]c2c1`, the growth is -38.7% (active).

In the case of `Cn1cc(-c2csc(-c3cn(CCCN4CCCCC4)c4ccccc34)n2)c2cccnc21`, the growth is 99.8%.

Consider `Cc1cc(=O)[nH]c(=O)n1Cc1cn(-c2c3ccccc3nc3ccccc23)nn1`, for which the growth is -66.7% (active).

As to `COc1ccc2c(c1)[n+](=O)c(/C=C/C(=O)c1cc(OC)c(OC)c(OC)c1)c(C)n2[O-]`, the growth is 24.9%.

Regarding `CS(=O)(=O)c1ccc(-c2nc3ccccn3c2/C=N/Nc2nc(-c3ccc(Br)cc3)cs2)cc1`, the growth is 102%.

Turning to `CC[C@]1(O)CC2CN(CCc3c([nH]c4ccccc34)[C@@](C(=O)OC)(c3cc4c(cc3OC)N(C)[C@H]3[C@@](O)(C(=O)OC)[C@H](OC(C)=O)[C@]5(CC)C=CCN6CC[C@]43[C@@H]65)C2)C1` (stereo not given in full), the growth was 16.1%.

Regarding `Cc1cc(N2CCN(C)CC2)nc(NCc2cc(Nc3ccnc4cc(Cl)ccc34)ccc2F)n1`, the growth is -60.4% (active).

On to `Nc1cc(F)ccc1NC(=O)c1ccc(NC(=O)C/C=C/c2cccnc2)cc1`, for which the growth was 40.1%.

In the case of `OC[C@@H](O)[C@@H](O)CO`, the growth is 102%.

Turning to `CCN1CCC2(CC1)OC(c1ccccc1)C(c1ccccc1)O2` (stereo not given), the growth was 102%.

As for `Cc1ccc(C(=O)c2ccc(C)cc2)cc1`, the growth is 91%.

`O=C1C=CC(=CC=C2C=CN(CCCCCCCCCCCO)C=C2)C=C1`: the growth was -37.4% (active).

Take `COc1ccc2c(c1)c(-c1nonc1-c1cn(C)c3ccc(OC)cc13)cn2C`: the growth was 29%.

Take `CNc1cc(C(=O)O)nc(NC)n1`: the growth was 95.5%.

For `Cn1c(=O)n(-c2ccc(C(C)(C)C#N)cc2)c2c3cc(-c4cnc5ccccc5c4)ccc3ncc21`, the growth was -24.6% (active) and -48.4% (active).

`COC(=O)[C@H](Cc1cn(C)cn1)NC(=O)[C@H](CC(C)C)NC(=O)Nc1cc(C(F)(F)F)cc(C(F)(F)F)c1`: the growth is -72.1% [100 µM] (active).

As to `C/C(=N\NC(=S)Nc1ccccc1)c1ccccn1`, the growth is -10.2% (active).

For `O=c1c2cc(F)ccc2sc2c(N3CCNCC3)nc3ccccc3c12`, the growth is -41.2% (active).

In the case of `CCCCCCCCCCCC[N+](C)(C)Cc1ccccc1`, the growth was -26.4% (active).

For the compound `O=C1Nc2ccccc2/C1=C/c1cn(CC(O)Cn2cc(/C=C3\C(=O)Nc4ccccc43)c3ccccc32)c2ccccc12` (stereo not given), the growth is -84.8% (active).

As to `COc1ccc(C/C(C)=C(/c2ccc(OCCN3CCCCC3)cc2)c2ccc(OC(=O)NCc3ccccc3)cc2)cc1`, the growth is -82.7% (active).

In the case of `Cc1ccc(S(=O)(=O)NCCNc2cc(-c3cn(C(C)(C)C)nc3-c3cccc(O)c3)ccn2)cc1`, the growth is 35.8%.

`Cc1c(Cl)cccc1NC(=O)CN1CCOCC1`: the growth is 107%.

Regarding `O=C(/C=C/c1cccc(B(O)O)c1)c1cccc(B(O)O)c1`, the growth was -84.9% (active).

For the origin of these results see PubChem BioAssay (NCI).
